From PubChem BioAssay (NCATS)
Results filed as inconclusive are left out. Values without a mark were called inactive. Active and inactive are the calls of the source. Unless noted, calls come from the whole dose curve; as a rule, active = well fitted curve in the direction sought with a large enough effect; inconclusive = small, poorly fitted or top-dose-only effect, or another doubt; inactive = no such curve, though single readings can be large; an effect the other way counts as inactive or inconclusive.

Assays:
[1] = molecular target: Luciferin 4-monooxygenase (Photinus pyralis) (UniProt P08659); assay: Biochemical firefly luciferase enzyme assay for NPC (AID 624030); note: nearly all actives have a fitted effect of over 70% in size
Procedure, shortened: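 Purified P. pyralis luciferase at 10 nM in 50 mM Tris Acetate (final), luminescence read within 5 minutes of enzyme addition to compounds. Activity normalised to PTC124 versus DMSO; concentration-response curves classed by r2, magnitude and activity.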

[2] = S16 Schwann cell PMP22 intronic element firefly luciferase assay (AID 624032); note: nearly all actives have a fitted effect of over 30% in size
Procedure, shortened: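 Rat S16 Schwann cells stably carrying firefly luciferase driven by a PMP22 intronic element, in 10% FBS, treated 24 h at 37 C. ONE-Glo luminescence normalized to PTC124 control and DMSO (0%); curves classed by r2, magnitude and activity.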

[3] = NCATS anti-infectives library activity on HEK293 viability as a counter-qHTS vs the C. elegans viability qHTS (AID 1745854);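 note: HEK293 cells exposed to compounds for 24 hr before the viability read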
Procedure, shortened: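 Compound titrations (final up to 41.7 uM) were incubated with HEK293 cells for 24 hr at 37C under 5% CO2. Viable cells were quantified with CellTiter-Glo after 10 min at ambient temperature.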

[4] = NCATS anti-infectives library activity on the primary C. elegans qHTS viability assay (AID 1745855; calls by dose curve)
Procedure, shortened: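 Titration-based screen in worms: eggs hatched overnight in M9, L1 larvae fed TOP10 capsules in S medium with compound, incubated 21 °C for 7 days; fluorescent objects gated by size and intensity at days 0, 3 and 7.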

[5] = qHTS profiling for inhibitors of Plasmodium falciparum proliferation (AID 504749); note: nearly all actives have a fitted effect of over 60% in size;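 for activity, negative = inhibition: 0% = DMSO vehicle and full inhibition = artemisinin control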; settings: P. falciparum in erythrocytes, SYBR Green DNA, 72 h, at 28.7 µM (top of the series)
Procedure, shortened: (§1)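 SYBR Green fluorescence (ex 485 nm, em 535 nm) reports parasite DNA after 72 h compound exposure of infected red cells at 0.3% parasitemia, 2.5% hematocrit; signal normalized to 0.29 uM artemisinin and vehicle wells.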

7G8 = assay: as above; settings: P. falciparum in erythrocytes, SYBR Green DNA, 72 h; series mostly up to 12.8 µM
Procedure, shortened: as §1

C2A = assay: as above; settings: P. falciparum in erythrocytes, SYBR Green DNA, 72 h; series mostly up to 28.7 µM
Procedure, shortened: as §1

CP185 = assay: as above; settings: P. falciparum in erythrocytes, SYBR Green DNA, 72 h; series mostly up to 28.7 µM
Procedure, shortened: as §1

CP191 = assay: as above; settings: P. falciparum in erythrocytes, SYBR Green DNA, 72 h; series mostly up to 28.7 µM
Procedure, shortened: as §1

CP192 = assay: as above; settings: P. falciparum in erythrocytes, SYBR Green DNA, 72 h; series mostly up to 28.7 µM
Procedure, shortened: as §1

CP215 = assay: as above; settings: P. falciparum in erythrocytes, SYBR Green DNA, 72 h; series mostly up to 28.7 µM
Procedure, shortened: as §1

CP217 = assay: as above; settings: P. falciparum in erythrocytes, SYBR Green DNA, 72 h; series mostly up to 28.7 µM
Procedure, shortened: as §1

CP237 = assay: as above; settings: P. falciparum in erythrocytes, SYBR Green DNA, 72 h; series mostly up to 28.7 µM
Procedure, shortened: as §1

CP238 = assay: as above; settings: P. falciparum in erythrocytes, SYBR Green DNA, 72 h; series mostly up to 28.7 µM
Procedure, shortened: as §1

CP260 = assay: as above; settings: P. falciparum in erythrocytes, SYBR Green DNA, 72 h; series mostly up to 28.7 µM
Procedure, shortened: as §1

CP268 = assay: as above; settings: P. falciparum in erythrocytes, SYBR Green DNA, 72 h; series mostly up to 28.7 µM
Procedure, shortened: as §1

CP269 = assay: as above; settings: P. falciparum in erythrocytes, SYBR Green DNA, 72 h; series mostly up to 28.7 µM
Procedure, shortened: as §1

CP286 = assay: as above; settings: P. falciparum in erythrocytes, SYBR Green DNA, 72 h; series mostly up to 28.7 µM
Procedure, shortened: as §1

CP305 = assay: as above; settings: P. falciparum in erythrocytes, SYBR Green DNA, 72 h; series mostly up to 28.7 µM
Procedure, shortened: as §1

CP335 = assay: as above; settings: P. falciparum in erythrocytes, SYBR Green DNA, 72 h; series mostly up to 12.8 µM
Procedure, shortened: as §1

DFO2036 = assay: as above; settings: P. falciparum in erythrocytes, SYBR Green DNA, 72 h; series mostly up to 28.7 µM
Procedure, shortened: as §1

DIV14 = assay: as above; settings: P. falciparum in erythrocytes, SYBR Green DNA, 72 h; series mostly up to 28.7 µM
Procedure, shortened: as §1

DIV17 = assay: as above; settings: P. falciparum in erythrocytes, SYBR Green DNA, 72 h; series mostly up to 28.7 µM
Procedure, shortened: as §1

Dd2 = assay: as above; settings: P. falciparum in erythrocytes, SYBR Green DNA, 72 h; series mostly up to 28.7 µM
Procedure, shortened: as §1

ECU = assay: as above; settings: P. falciparum in erythrocytes, SYBR Green DNA, 72 h; series mostly up to 28.7 µM
Procedure, shortened: as §1

FAB9 = assay: as above; settings: P. falciparum in erythrocytes, SYBR Green DNA, 72 h; series mostly up to 28.7 µM
Procedure, shortened: as §1

GB4 = assay: as above; settings: P. falciparum in erythrocytes, SYBR Green DNA, 72 h; series mostly up to 28.7 µM
Procedure, shortened: as §1

HB3 = assay: as above; settings: P. falciparum in erythrocytes, SYBR Green DNA, 72 h; series mostly up to 28.7 µM
Procedure, shortened: as §1

JCK = assay: as above; settings: P. falciparum in erythrocytes, SYBR Green DNA, 72 h; series mostly up to 28.7 µM
Procedure, shortened: as §1

P93_24 = assay: as above; settings: P. falciparum in erythrocytes, SYBR Green DNA, 72 h; series mostly up to 28.7 µM
Procedure, shortened: as §1

P94_40 = assay: as above; settings: P. falciparum in erythrocytes, SYBR Green DNA, 72 h; series mostly up to 28.7 µM
Procedure, shortened: as §1

PAD = assay: as above; settings: P. falciparum in erythrocytes, SYBR Green DNA, 72 h; series mostly up to 28.7 µM
Procedure, shortened: as §1

PC15 = assay: as above; settings: P. falciparum in erythrocytes, SYBR Green DNA, 72 h; series mostly up to 28.7 µM
Procedure, shortened: as §1

PC26 = assay: as above; settings: P. falciparum in erythrocytes, SYBR Green DNA, 72 h; series mostly up to 28.7 µM
Procedure, shortened: as §1

PC49 = assay: as above; settings: P. falciparum in erythrocytes, SYBR Green DNA, 72 h; series mostly up to 28.7 µM
Procedure, shortened: as §1

SC27B = assay: as above; settings: P. falciparum in erythrocytes, SYBR Green DNA, 72 h; series mostly up to 28.7 µM
Procedure, shortened: as §1

TAB113 = assay: as above; settings: P. falciparum in erythrocytes, SYBR Green DNA, 72 h; series mostly up to 28.7 µM
Procedure, shortened: as §1

TAB165 = assay: as above; settings: P. falciparum in erythrocytes, SYBR Green DNA, 72 h; series mostly up to 28.7 µM
Procedure, shortened: as §1

W2 = assay: as above; settings: P. falciparum in erythrocytes, SYBR Green DNA, 72 h; series mostly up to 12.8 µM
Procedure, shortened: as §1
Potency is the fitted concentration of half-maximal effect.

Luciferin 4-monooxygenase (Photinus pyralis), sequence (P08659 whole entry, looked up): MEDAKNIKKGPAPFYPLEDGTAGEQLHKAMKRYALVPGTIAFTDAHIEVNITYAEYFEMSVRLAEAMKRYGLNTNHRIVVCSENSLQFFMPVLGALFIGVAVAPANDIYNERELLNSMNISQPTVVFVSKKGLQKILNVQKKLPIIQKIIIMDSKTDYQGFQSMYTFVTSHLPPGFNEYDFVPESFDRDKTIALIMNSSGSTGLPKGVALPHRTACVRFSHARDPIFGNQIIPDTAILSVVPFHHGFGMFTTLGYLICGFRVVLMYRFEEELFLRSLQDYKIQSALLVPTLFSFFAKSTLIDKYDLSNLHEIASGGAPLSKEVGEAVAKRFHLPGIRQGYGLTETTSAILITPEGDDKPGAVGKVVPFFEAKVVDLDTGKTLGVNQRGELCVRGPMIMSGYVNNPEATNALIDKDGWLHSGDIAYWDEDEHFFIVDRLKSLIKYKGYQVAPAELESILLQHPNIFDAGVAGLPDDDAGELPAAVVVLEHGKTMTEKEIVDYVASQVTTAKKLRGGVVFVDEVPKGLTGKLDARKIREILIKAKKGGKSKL

What does the source list for `[Hg+][c]1ccccc1`?
Potency [1]: 8.09 µM (active); Potency [2]: 1.02 µM (active); Potency [3]: 2 µM (active); Potency [4]: 8.16 µM (active); activity, negative = inhibition ([5]; parasite line A): 13.8%; activity, negative = inhibition ([5]; parasite line B): -0.414%; Potency (7G8): 1.78 µM (active); Potency (C2A): inactive; Potency (CP185): inactive; Potency (CP191): inactive; Potency (CP192): 12 µM (active); Potency (CP215): 10.7 µM (active); Potency (CP217): inactive; Potency (CP237): inactive; Potency (CP238): inactive; Potency (CP260): inactive; Potency (CP268): 9.53 µM (active); Potency (CP269): 15.1 µM (active); Potency (CP286): inactive; Potency (CP305): 10.7 µM (active); Potency (CP335): 10.7 µM (active); Potency (DFO2036): inactive; Potency (DIV14): 9.53 µM (active); Potency (DIV17): 13.5 µM (active); Potency (Dd2): inactive; Potency (ECU): inactive; Potency (FAB9): 7.08 µM (active); Potency (GB4): 9.53 µM (active); Potency (HB3): inactive; Potency (JCK): 11.2 µM (active); Potency (P93_24): inactive; Potency (P94_40): inactive; Potency (PAD): inactive; Potency (PC15): 7.94 µM (active); Potency (PC26): 12 µM (active); Potency (PC49): 3.55 µM (active); Potency (SC27B): inactive; Potency (TAB113): inactive; Potency (TAB165): inactive; Potency (W2): 12 µM (active)
